Structures can show the parent of a compound that is named as a salt.
The molecules below were run on PBMC-derived induced microglia-like cells (piMGLC) (assay: synaptosome phagocytic index relative to DMSO control (fraction of DMSO); higher = more phagocytosis). Settings: concentration: 10 uM (2 uM for compounds listed in Table S2); pretreatment time: 24 h; assay time: 3 h.
Method: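 PBMC-derived induced microglia-like cells (piMGLCs) in 96-well plates were pretreated for 24 h with CNS-penetrant library compounds (MedChemExpress HY-L028), mostly at 10 uM; Table S2 lists 9 compounds at 2 uM. pHrodo-Red-labelled human iPSC-neuron synaptosomes (3 ug/well) were then added for 3 h, and cells were fixed and imaged by confocal microscopy. Phagocytic index (synaptosome area / cell count, CellProfiler) is a mean over 3 replicate wells on different plates, normalized to the DMSO control. Compounds leaving <10% of DMSO cell count were marked toxic and given no value.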

Structure (SMILES)	synaptosome phagocytic index
CN1C[C@@H]2[C@H](C1)[C@H]2CN(Cc1ccc(F)c(Cl)c1)C(=O)c1cn(C)cn1	0.691
CCN(CC)C(=S)SSC(=S)N(CC)CC [Disulfiram]	0.784
CNNCc1ccc(C(=O)NC(C)C)cc1 [Procarbazine_(Hydrochloride)]	1.1
Cc1cc(NC(=O)Cc2ccc(F)c(Cl)c2)n(C2CCCCC2)n1	0.77
O=c1[nH]c2cc(Cl)ccc2c(O)c1-c1cccc(Oc2ccccc2)c1	1.18
Cc1cn([C@H]2C=C[C@@H](CO)O2)c(=O)[nH]c1=O [Stavudine]	0.555
CN(C)C(=N)NC(=N)N [Metformin]	1.28
CCc1cc(Nc2nc(-c3ccc(-n4cnc(C)c4)c(F)c3)cs2)c(C)cc1C	0.666
Nc1cccc2c1C(=O)N(C1CCC(=O)NC1=O)C2=O (stereo not given) [Pomalidomide]	0.545
CCCCNc1ncc2c(-c3ccc(CN4CCN(C)CC4)cc3)cn([C@H]3CC[C@H](O)CC3)c2n1	0.246
NC(=O)N1c2ccccc2CC(=O)c2ccccc21 [Oxcarbazepine]	0.693
COC(=O)C1=C(C)NC(C)=C(C(=O)OCCN(C)Cc2ccccc2)C1c1cccc([N+](=O)[O-])c1 (stereo not given) [Nicardipine_(hydrochloride)]	0.627
O=C(NC1CCCCC1)N(Cc1ccccc1)CC1CCNCC1	0.882
CC(C)(O)CC(=O)NCCn1ccc2ncnc(Nc3ccc(Oc4cccc(C(F)(F)F)c4)c(Cl)c3)c21	1.04
O=C(O)Cc1ccccc1Nc1c(Cl)cccc1Cl [Diclofenac]	1.01
O=c1n(CCCN2CCN(c3cccc(Cl)c3)CC2)nc2ccccn12 [Trazodone_(hydrochloride)]	1.39
C[N+](C)(C)CCOP(=O)([O-])OC[C@H](O)CO [sn-Glycero-3-phosphocholine]	0.483
CC(CN(C)C)CN1c2ccccc2CCc2ccccc21 (stereo not given) [Trimipramine_(maleate)]	0.449
COc1cc2c(N3CCN(C(=O)Nc4ccc(OC(C)C)cc4)CC3)ncnc2cc1OCCCN1CCCCC1 [Tandutinib]	0.936
Cc1nc2n(c(=O)c1CCN1CCC(c3noc4cc(F)ccc34)CC1)CCCC2 [Risperidone]	0.887

Structure (SMILES)	synaptosome phagocytic index
CN(C)C(=N)NC(=N)N [Metformin_(hydrochloride)]	0.668
CN1CCN2c3ncccc3Cc3ccccc3C2C1 (stereo not given) [Mirtazapine]	1.1
COc1ccc2c(c1)c(CC(=O)O)c(C)n2C(=O)c1ccc(Cl)cc1 [Indomethacin_(sodium_hydrate)]	0.618
C#CCNS(=O)(=O)c1ccc(CCN(Cc2cc(Cl)ccc2OCCC)C(=O)Cc2ccsc2)cc1	0.54
O=C(O)c1cc(/N=N/c2ccc(S(=O)(=O)Nc3ccccn3)cc2)ccc1O [Sulfasalazine]	0.883
C#CCN[C@@H]1CCc2ccccc21 [Rasagiline_(mesylate)]	0.965
C#Cc1cccc(Nc2ncnc3cc(OCCOC)c(OCCOC)cc23)c1 [Erlotinib]	0.798
Cc1ccccc1C(OCCN(C)C)c1ccccc1 (stereo not given) [Orphenadrine_(citrate)]	1.23
Clc1ccc2c(c1)C(N1CCNCC1)=Nc1ccccc1O2 [Amoxapine]	0.463
C[C@@H]1CN(C(=O)[C@@H]2CN(C(C)(C)C)C[C@H]2c2ccc(F)cc2F)C[C@H](C)[C@@]1(O)c1ccccc1	0.704
Cc1cc(Oc2cncnc2)cc(C(=O)Nc2ccc(F)cn2)n1 [Auglurant]	1.03
N[C@H]1CONC1=O [L-Cycloserine]	0.883
CC(C)(C)C(=O)NCCCC(=O)O [Pivagabine]	0.829
CCOC(=O)C1=CCCC[C@H]1S(=O)(=O)Nc1ccc(F)cc1Cl [Resatorvid]	0.156
Nc1nc2c(ncn2COC(CO)CO)c(=O)[nH]1 [Ganciclovir]	0.98
COc1ccc(NS(=O)(=O)c2ccc(N)cc2)nn1 [Sulfamethoxypyridazine]	1.03
Clc1cccc(CN=C2Nc3ccccc3NC23CCNCC3)c1 [Liproxstatin-1]	1.31
CC(=O)[C@H]1CC[C@H]2[C@@H]3CC=C4C[C@@H](O)CC[C@]4(C)[C@H]3CC[C@]12C [Pregnenolone]	0.878
CC(C)(C)c1cnc(CSc2cnc(NC(=O)C3CCNCC3)s2)o1	0.572
N[C@H](C(=O)O)[C@H](O)c1ccc(O)c(O)c1 [Droxidopa]	0.507

— the supplement of paper PMC12339681
